According to ChEMBL document CHEMBL3988442, “University of Dundee, Small-Polar-MMV Screening Library” (2021):
Screen size: about 48,000 compounds; about 13,000 (27%) showed an effect of 50% or more. Some of the results follow.

The compounds below were run on Wolbachia pipientis (assay: Anti-Wolbachia Cell-Based Screen). Conditions: 5 µM.
Type: functional
Set-up: scale not given: in the data most compounds retested in dose-response had high values

SMILES	Percent Effect
CN(Cc1cc(Br)cn1C)C(=O)c1ccsc1	-18.58%
CC(C)CNC(=O)[C@H]1CCS(=O)(=O)[C@@H]2CN(Cc3cccc(Cl)c3)C[C@H]12.O=C(O)C(F)(F)F	11.74%
CCC[C@H]1CN(Cc2cscn2)C[C@@H]1NC(=O)C1(COC)CCC1	6.083%
COCc1cnc2n1CCN(C(=O)c1cn(C)c3ccccc13)C2C (stereo unspecified)	101.2%
CCC(Nc1ccc(CCN2CCCCC2)cc1)C(N)=O (stereo unspecified)	104.3%
CC(C)N1CCO[C@H]2CN(S(=O)(=O)c3ccc(C#N)cc3)C[C@H]21	-6.179%
CCc1oc(C(=O)N2CCCC(c3nnn[nH]3)C2)cc1C (stereo unspecified)	-3.531%
Nc1nc(N)c2c(n1)OC1(CCN(C(=O)CC3CCCCN3)CC1)C2 (stereo unspecified)	102.3%
Cc1cc(N2CCC(C(=O)NC3CC3)CC2)nc(-c2ccncc2)n1	96.2%
Cn1c(=O)[nH]c(=O)n2c(CC(=O)Nc3ccc(Cl)c(Cl)c3)cnc12	103.6%
COCc1nc2cc(NCc3cc[nH]n3)ccc2o1	-2.175%
Cc1cccc(CO[C@H]2CO[C@@]3(CCN(S(=O)(=O)N(C)C)C3)C2)n1	-27.75%
OC1(CNc2ccc(Br)cn2)CCC1	-10.9%
O=C1NCCN(Cc2cccnc2)C1CC(=O)N1CCc2n[nH]cc2C1 (stereo unspecified)	-19.58%
CN(C)CCN1CCC(CNCc2c[nH]nc2C(C)(C)C)CC1	106%
Cc1ccc(C(=O)NC2CCCN(c3ncccn3)C2)cn1 (stereo unspecified)	6.467%
CCC(C(=O)NC1(COC)CCCC1)n1cccn1 (stereo unspecified)	10.41%
O=S(=O)(c1ccc(F)c(F)c1)n1cc(Cl)cn1	96.85%
c1ccc2[nH]c(C3CCN(Cc4nnc(C5CC5)o4)CC3)nc2c1	-0.6702%
Cc1cc(C)n(CCNC(=O)c2ncc[nH]2)c(=O)n1	-0.5408%
COCC1CCCN(C(=O)c2cc(Cn3ccc4ccccc43)[nH]n2)C1 (stereo unspecified)	-4.391%
Cc1cncc(C(=O)N2CCCCC2c2nc(C)cs2)c1 (stereo unspecified)	6.279%
Cc1cccc(NC(=O)c2cccc(OCc3nnnn3C)c2)n1	73.29%
COc1ccc(NC(C)C(=O)N2CCN(c3ncccn3)CC2)cn1 (stereo unspecified)	-16.98%

SMILES	Percent Effect
COCCn1cnnc1CN(C)c1nc(N)nc2c1CCCC2	15.13%
CC(Nc1ccn(CCS(C)(=O)=O)n1)c1ccc(C#N)cc1 (stereo unspecified)	-8.389%
CN1CCN(Cc2cnn(-c3ccccc3Cl)c2)[C@H]2CS(=O)(=O)C[C@H]21	2.085%
CNC(=O)[C@@H]1C[C@@H](NC(=O)CSc2ccccc2)CN1C1CCOCC1	0.9976%
CS(=O)(=O)NCc1ccc(C(=O)NCc2ccc3c(c2)CCC3)o1	9.511%
CC(C)(C)c1ccc(C2(C(=O)NCCS(N)(=O)=O)CC2)cc1	-15.99%
CC(C)[C@H]1CN(S(=O)(=O)c2cccnc2)C[C@@H]1N	-3.763%
CC(=O)NCC(=O)N1CCC2(CC1)NC(=O)CC2c1cccnc1.O=C(O)C(F)(F)F (stereo unspecified)	7.13%
CC(C(N)=O)S(=O)(=O)Cc1cc(Cl)c2c(c1)OCO2 (stereo unspecified)	-4.736%
CCCc1nc(C(=O)N2CCn3nc(C(=O)OC)cc3C2)cs1	111.4%
COc1ccc(CN(C(=O)C2CCCOC2)c2ccncc2)cc1 (stereo unspecified)	-5.222%
O=C(CCSc1ccccc1)NCCn1nc2ccccn2c1=O	3.117%
O=C(c1ccc[nH]1)N1CCCn2c(CN3CCCCC3)nnc2C1	104.7%
Cc1c[nH]c(CN(C)C(=O)c2cccc(CCC(C)(C)O)c2)n1	-0.9219%
Cc1noc([C@H]2C[C@H]3OCC[C@H]3N(Cc3scnc3C)C2)n1.O=C(O)C(F)(F)F.O=C(O)C(F)(F)F	-0.107%
NC(=O)c1cnc(NC(=O)CCc2ccco2)c(Cl)c1	-8.08%
Cc1nc(C(=O)N2CCC3(CC2)CC(=O)N(CC2CCCO2)C3)cs1 (stereo unspecified)	9.74%
Cc1nc(CN2CCC3(CCN(c4cnn(C)c4)C3=O)C2)cs1.O=C(O)C(F)(F)F (stereo unspecified)	109%
Cc1ccsc1CN(Cc1ccccn1)CC(C)C	-7.102%
O=C(CN1C=Nc2ccccc2S1(=O)=O)NCCc1cccs1	3.571%
O=C(Cc1ccsc1)N1CCCC(c2n[nH]c3ncccc23)C1 (stereo unspecified)	100.9%
CC1(CCC(=O)N2CCC(n3cc(C4(O)CCCC4)nn3)CC2)CC1	8.722%
Cn1ncc2c(N3CCN(CCO)CC3)nc(C3CCCC3)nc21	1.132%
COc1ccc(/C=C/CN2CCCC3(C2)CN(C)C(=O)O3)cc1 (stereo unspecified)	-36.85%

SMILES	Percent Effect
CCn1c(CN2CCOC(Cn3cccn3)C2)nc2c(F)cccc21 (stereo unspecified)	-12.64%
CNC(=O)N1CCC2(CC1)c1ncc(-c3cccc(F)c3)n1CCN2C.O=C(O)C(F)(F)F	101.8%
O=c1n(CCSCc2ccccc2Br)nc2ccccn12	-15.86%
O=c1c(CN2CCSCC2)coc(O)c1CN1CCCC1	112.9%
CCc1cnc(C)nc1NCc1nc(COC)no1	13.28%
Cc1nc(CNC(=O)c2oc3ccccc3c2CN(C)C)oc1C	12.17%
COc1ccc(CN(C)Cc2nc3c(cnn3C)c(=O)[nH]2)cc1OC	10.06%
O=C(C1CCOC1)N1CCN(CC(F)(F)F)c2ccccc21 (stereo unspecified)	125.3%
O=C(Nc1ccccc1)C1CN(Cc2ccco2)CC12CCOCC2.O=C(O)C(F)(F)F (stereo unspecified)	-4.746%
CCOCc1nc(-c2ccc(F)cc2Cl)n(C)n1	104.7%
CCC(C)NS(=O)(=O)Cc1cccc(NC(=O)c2cc[nH]c2C)c1 (stereo unspecified)	3.733%
CSCCc1c(-c2ccccc2)ncn1CC(C)(C)N1CCOCC1	0.5421%
O=C(NCC1(O)CCSCC1)c1ccoc1	-3.908%
NC(=O)c1cccc(CCNCc2cccs2)c1	0.5417%
Cc1nnc(CCNC(=O)C(c2ccc(F)cc2)N(C)C)[nH]1 (stereo unspecified)	15.69%
Nc1nccc(C2CCN(CCO)C2)n1 (stereo unspecified)	113.7%
O=C(CN1CCCC1=O)NCc1cccnc1Oc1ccc(F)c(F)c1	-46.82%
COc1cccc(N2CCN(Cc3nccn3C(C)C)CC2=O)c1	98.08%
O=C(c1ccc(O)nc1)N1CCN(C(=O)c2ccc(F)cc2F)CC1	-4.376%
O=S(=O)(N1CCCC1)N(Cc1ccccc1)CC1CCCO1 (stereo unspecified)	124.5%
CC(C)CSCCN1CCN(S(C)(=O)=O)CC1	87.34%
O=C(NS(=O)(=O)c1ccc(F)c(F)c1)c1cscn1	8.824%
CCN(CC)CCN(CC(C)C)c1cc(C(F)(F)F)nc2ncnn12	-0.1585%
CCc1cnc(C)nc1NCCN1CCC(O)CC1	8.36%

SMILES	Percent Effect
CS(=O)(=O)N1CCC2(CC1)CC(CC(=O)NC1CC1)c1ccccc12 (stereo unspecified)	17.75%
CN(C)C(=O)CNC(CC(F)(F)F)c1ccc(F)cc1 (stereo unspecified)	-7.138%
CC(=O)N1CCC(Oc2ccc(C#N)cn2)CC1	-7.335%
COc1cccc(-c2cnc3n2CCC32CCN(C(C)=O)CC2)c1	0.6434%
Cc1ccoc1CNCc1nnc2n1CCCC2C(F)(F)F (stereo unspecified)	-14.27%
c1cn(-c2ccc(CN3CCCC3)cc2)c(-c2cc3n(n2)CCNC3)n1	4.696%
CCN1CCCC(C)(C(=O)NCCc2n[nH]c(=O)[nH]2)C1 (stereo unspecified)	34.99%
COCc1nn(CC2CC2)c2c1CN(Cc1cncn1C)CC2.O=C(O)C(F)(F)F	-13.43%
O=c1[nH]c2ccccc2cc1CNCCCN1CCOCC1	102.3%
COCCc1noc(CN2CCCCC2Cn2cc(C)cn2)n1 (stereo unspecified)	4.505%
COCCOc1ccc(NC(=O)C2CC(=O)N(C)C2)cn1 (stereo unspecified)	-11.2%
c1cnn(Cc2nnc3n2CCCN(c2nccs2)C3)c1	-8.945%
CS(=O)(=O)NC[C@]12COC[C@H]1CN(C(=O)c1ccoc1)C2	-2.074%
Cc1cc(CNCc2c(C)nn(C)c2N2CCOCC2)no1	-8.986%
Cc1nc(C)n(CC2CCCN2Cc2ccccn2)n1 (stereo unspecified)	5.197%
NCC1Cc2cc(-c3nccc(N4CCC(O)CC4)n3)cc(F)c2O1 (stereo unspecified)	-9.833%
Cc1nc2c(c(NC(C)c3nnn[nH]3)n1)Cc1ccccc1OC2 (stereo unspecified)	97.46%
CNc1ncc(CN(C)Cc2cc(O)c3cc(C)cc(C)c3n2)cn1	2.553%
O=C(O)C(F)(F)F.O=C([C@H]1CCCO1)N1CCN(CCn2cccn2)c2ncccc2C1	108.8%
COc1ccc(-c2noc(CCC(=O)N3CCOCC3(C)C)n2)cc1	3.097%
O=c1oc(-c2ccc(F)cc2)nn1CCS(=O)(=O)c1ccccc1	3.372%
CCn1ccc(-c2cc(NCCCOc3cccc(C)c3)nc(C)n2)n1	179.6%
O=C(CCN1CCOC(Cn2cccn2)C1)NC1CCCCC1 (stereo unspecified)	137.8%
Fc1ccccc1CN1C[C@H](OCC2CCOCC2)[C@H]2OCCC[C@H]21.O=C(O)C(F)(F)F	-9.213%
